The results in this text go back to PubChem BioAssay (EPA / NIEHS).

SMILES strings stand for the structures. Records with an inconclusive call do not appear. Calls of active or inactive are those of the source. The calls were made as follows: active = hit-call score of the fitted dose curve at least 0.9, where 1 is the maximum; inconclusive = response in the unintended direction; inactive = score below 0.9.

In the test the target is chimpanzee Androgen Receptor (AR), AR (gene 747460) (UniProt O97775). Briefly: NVS_NR_cAR: NovaScreen (NVS) Nuclear Receptor Binding Assay for chimpanzee Androgen Receptor (AR) (AID 2283346).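 Also: a loss of bound radioligand signal versus DMSO counts as binding.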 The method, then: NVS_NR_cAR is a biochemical, single-readout assay that uses extracted gene-proteins from Sf9/Sf21 in a cell-free assay. Measurements were taken 72 hours after chemical dosing in a 96-well plate.NVS_NR_cAR is one of one assay component(s) measured or calculated from the NVS_NR_cAR assay. It is designed to make measurements of radioligand binding, a form of binding reporter, as detected with scintillation counting signals by Lysate-based radiodetection technology.Data from the assay component NVS_NR_cAR was analyzed into 1 assay endpoint. This assay endpoint, NVS_NR_cAR, was analyzed in the positive analysis fitting direction relative to DMSO as the negative control and baseline of activity. Using a type of binding reporter, loss-of-signal activity can be used to understand changes in the binding as they relate to the gene AR. Furthermore, this assay endpoint can be referred to as a primary readout, because the performed assay has only produced 1 assay endpoint. To generalize the intended target to other relatable targets, this assay endpoint is annotated to the nuclear receptor intended target family, where the subfamily is steroidal.
chimpanzee Androgen Receptor (AR), AR (gene 747460), sequence (O97775 whole entry, looked up): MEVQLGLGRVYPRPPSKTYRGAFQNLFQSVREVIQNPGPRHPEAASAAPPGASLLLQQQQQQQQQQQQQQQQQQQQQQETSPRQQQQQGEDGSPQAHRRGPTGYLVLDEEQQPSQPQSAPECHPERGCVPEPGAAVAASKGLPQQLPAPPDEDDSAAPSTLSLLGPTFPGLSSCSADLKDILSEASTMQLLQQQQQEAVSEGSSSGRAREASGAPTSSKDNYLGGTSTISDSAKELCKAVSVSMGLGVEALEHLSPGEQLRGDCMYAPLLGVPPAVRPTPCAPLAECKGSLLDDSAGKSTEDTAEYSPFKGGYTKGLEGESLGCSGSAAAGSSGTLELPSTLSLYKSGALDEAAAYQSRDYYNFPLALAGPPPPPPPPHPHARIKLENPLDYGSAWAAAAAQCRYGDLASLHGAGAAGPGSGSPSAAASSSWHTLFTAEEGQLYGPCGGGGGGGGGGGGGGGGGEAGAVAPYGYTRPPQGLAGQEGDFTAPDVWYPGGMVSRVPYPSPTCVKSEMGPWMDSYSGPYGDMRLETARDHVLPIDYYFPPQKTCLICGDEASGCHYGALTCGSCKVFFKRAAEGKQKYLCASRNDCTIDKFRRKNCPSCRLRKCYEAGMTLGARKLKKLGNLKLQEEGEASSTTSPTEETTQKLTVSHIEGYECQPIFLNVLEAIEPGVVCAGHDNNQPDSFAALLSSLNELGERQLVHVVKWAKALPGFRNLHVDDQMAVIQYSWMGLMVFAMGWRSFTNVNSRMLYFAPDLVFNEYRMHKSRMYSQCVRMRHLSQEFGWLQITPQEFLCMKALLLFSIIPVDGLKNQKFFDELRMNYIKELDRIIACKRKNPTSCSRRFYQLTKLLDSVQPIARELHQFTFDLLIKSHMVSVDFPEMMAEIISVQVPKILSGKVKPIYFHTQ
Binding assays used specific radioligands (tritiated, iodinated) with non-radioactive competitive displacement ligands in agonist or antagonist protocols (as indicated) and various reference compounds and inhibitors to titrate specific binding to receptors and transporters. Most enzyme assays (CYPs, kinases, phosphatases, proteases, HDACs) used recombinant protein and specific substrates (fluorescence mostly, some colorimetric and radioactive) and inhibitors, followed by a biochemical separation of substrate and product. All assays for the biochemical HTS were initially run in duplicate at a single concentration (10 uM for CYP450 assays and 25 uM for all others). […] Each assay was run with positive and negative controls, and concurrent controls on every plate. The follow-up (secondary) screen tested active chemical-pairs in concentration series, as well as a few additional assays not tested in the primary screen, some selected negative inactives, and several cases re-run in the concentration series for confirmatory purposes.
Regarding `CN(C)[C@@H]1C(=O)C(C(N)=O)=C(O)[C@@]2(O)C(=O)C3=C(O)c4c(O)cccc4[C@@](C)(O)[C@H]3[C@H](O)[C@@H]12`, the concentration at half-maximal activity (AC50) was 11.3 µM (active).
Regarding `CCc1cccc(CC)c1N(COC)C(=O)CCl`, the half-maximal activity concentration (AC50) was 34.6 µM (active).
Same read-out and setting: the figure for `CCC(=O)Nc1ccc(Cl)c(Cl)c1` is 12.4 µM (active).
The same measure, in the same setting: the value for `COc1ccc(C(=CC(=O)N2CCOCC2)c2ccc(Cl)cc2)cc1OC` was 17.3 µM (active); that for `Nc1c(Cl)cc([N+](=O)[O-])cc1Cl` was 15.4 µM (active); that for `CC[C@H](C)[C@H]1O[C@]2(C=C[C@@H]1C)C[C@@H]1C[C@@H](C/C=C(\C)[C@@H](O[C@H]3C[C@H](OC)[C@@H](O[C@H]4C[C@H](OC)[C@@H](NC)[C@H](C)O4)[C@H](C)O3)[C@@H](C)/C=C/C=C3\CO[C@@H]4[C@H](O)C(C)=C[C@@H](C(=O)O1)[C@]34O)O2` was 6.02 µM (active).
The same measure, in the same setting: the figure for `CCOP(=O)(NC(C)C)Oc1ccc(SC)c(C)c1` (configuration not stated) is 25 µM (active); for `CC(C1CC1)C(O)(Cn1cncn1)c1ccc(Cl)cc1` (configuration not stated) it is 24.9 µM (active); for `FC(F)C(F)(F)OCC(Cn1cncn1)c1ccc(Cl)cc1Cl` (configuration not stated) it is 5.47 µM (active).
For the compound `C[Si](Cn1cncn1)(c1ccc(F)cc1)c1ccc(F)cc1`, the AC50 is 9.47 µM (active).
The same measure, in the same setting: the figure for `CCCOCC(=Nc1ccc(Cl)cc1C(F)(F)F)n1ccnc1` is 5.96 µM (active).
Consider `C#CCC1=C(C)C(OC(=O)C2C(C=C(C)C)C2(C)C)CC1=O` (configuration not stated), for which the compound was called inactive.

As usually defined, the AC50 is the concentration at which the activity in the assay is half-maximal.
